Results on 112 molecules are retold here after PubChem BioAssay AID488890 (Southern Research Specialized Biocontainment Screening …, 2010).

The campaign covered roughly 320,000 compounds. About 1,300 (0.41%) were called active. Inconclusive results (about 3%) are left out. No rule for the calls is given here. A selection follows. Results with a measured potency or affinity are listed apart.

The assay in a line: growth inhibition of non-replicating M. tuberculosis (AID 488890).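 Also: plate controls were DMSO cells for no effect and high antibiotic wells for full effect.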 The conditions noted are these: Mycobacterium tuberculosis non-replicating, at 25 µM, stronger effect = higher value.
By inhibition is commonly meant the relative decrease from the control value, in per cent. As for `O=C(COc1cc2oc(=O)c3c(c2cc1Cl)CCC3)Nc1cccnc1`, the inhibition was determined as 5.55%.
For `Cc1cc(NC(=O)CCS(=O)(=O)c2nc(-c3ccccc3)cc(C(F)(F)F)n2)no1`, the inhibition was determined as 41.1%.
As for `Cc1ccc(-c2cc(C(F)F)nc(N3CCOCC3)n2)cc1`, the inhibition amounted to 17.6%.
For `COc1ccc(-c2cc(C(F)(F)F)nc(S(=O)(=O)CCC(=O)N3CCOCC3)n2)cc1`, the inhibition is 79%.
Take `CCOC(=O)CCSc1nc(-c2ccccc2)cc(C(F)(F)F)n1`: the inhibition was 8.6%.
Consider `COc1ccccc1-c1cc(C(F)(F)F)nc(S(=O)(=O)CCCC(=O)O)n1`, for which the inhibition is 44.3%.
For `CCOC(=O)CSc1nc(-c2ccccc2)cc(C(F)(F)F)n1`, the inhibition turned out to be 69.6%.
On to `Cc1ccc(-c2cc(C(F)F)nc(N3CCC(C)CC3)n2)cc1`, for which the inhibition was 8.45%.
`COc1ccc(-c2cc(C(F)(F)F)nc(N)n2)cc1`: the inhibition was found to be 6.01%.
For the molecule `O=C1OC[C@H]2CCCN2C(=O)[C@@H](CC(=O)N(CCO)Cc2ccccc2)C/C=C\C[C@H]1Cc1ccc(F)cc1`, the inhibition worked out at 47.4%.
With `O=C1NNC(c2ccccc2)=N/C1=C\c1ccccc1`, the inhibition was -6.71%.
For `CSc1ccccc1C(=O)NCCCOC(C)C`, the inhibition is -17.5%.
As for `O=C(O)/C=C/C(=O)NCCCc1ccccc1`, the inhibition came out at 18.7%.
Next, `CC1=C(C(=O)OCCOC(C)C)C(c2cc3c(cc2Br)OCO3)C2=C(CCCC2=O)N1` (configuration not stated): 12.9%; `COc1cc(CC(CC(=O)O)CC(C)OCc2ccccc2)cc(OC)c1` (configuration not stated): 24.2%; `O=C(c1ccc2c(=O)n3c(nc2c1)CCCCC3)N1CCN(c2ccc([N+](=O)[O-])cc2)CC1`: 25.7%.
Turning to `COc1ccc(COC(=O)c2ccc3c(=O)n4c(nc3c2)CCC4)cc1F`, the inhibition was -0.76%.
As to `O=C(COc1ccccc1Cl)NNC(=O)c1ccc2c(=O)n3c(nc2c1)CCC3`, the inhibition is -23%.
Next, `COc1ccc(CN(C)C(=O)c2ccc3c(=O)n4c(nc3c2)CCC4)cc1`: -3.83%; `O=C(NNC(=O)c1ccccc1Cl)c1ccc2c(=O)n3c(nc2c1)CCC3`: 1.89%.
The value for `CN(Cc1cccc(F)c1)C(=O)c1ccc2c(=O)n3c(nc2c1)CCC3` was -4.16%; that for `O=C(Nc1ccc2nc3n(c(=O)c2c1)CCCC3)c1cccc([N+](=O)[O-])c1` was -20.7%; that for `CC(OC(=O)c1ccc2c(=O)n3c(nc2c1)CCC3)C(N)=O` (configuration not stated) was -8.53%.
Consider `CC1CCCCN1S(=O)(=O)c1ccc(S(=O)(=O)N2CCCC2)cc1` (configuration not stated), for which the inhibition is 4.73%.
The value for `CCOc1ccc(CCNS(=O)(=O)c2cc3c(cc2C)NC(=O)CO3)cc1OCC` was 16.2%.
`O=C(Cc1cccc2ccccc12)Nc1ccccc1Br`: the inhibition was determined as 12.5%.
Regarding `CC(=O)Nc1nnc(SCC(=O)NCc2ccc3c(c2)OCO3)s1`, the inhibition was -14.9%.
Turning to `Cc1ccc(C(=O)NCc2ccc3c(c2)OCO3)cc1Cl`, the inhibition is 45.9%.
Regarding `Cc1ccc(CS(=O)(=O)CCC(=O)N2CCC3(CC2)OCCO3)cc1`, the inhibition is -11.2%.
Turning to `Cc1ccc(S(=O)(=O)Nc2ccccc2F)cc1C(=O)NCCCN1CCCC1=O`, the inhibition is -4.79%.
Take `CCOC(=O)c1c(S(=O)(=O)Nc2ccc(C)c(F)c2)c(C)n(C)c1C`: the inhibition was -0.18%.
With `CC1(C)CC(=O)C(C2=NC3(CCCCCC3)Cc3ccccc32)=C(O)C1`, the inhibition is -2.29%.
Consider `CS(=O)(=O)N1CCC(C(=O)Nc2cc(Cl)ccc2Cl)CC1`, for which the inhibition was -6.65%.
Consider `CC(C)c1cc(C(=O)N2CCN(C(c3ccccc3)c3ccccc3)CC2)no1`, for which the inhibition was determined as 21.3%.
The value for `NC(=O)[C@@H]1CC2(CC(c3cccc(NC(=O)CC(c4ccccc4)c4ccccc4)c3)=NO2)CN1C(=O)[C@@H]1CCC(=O)N1` (some centres not stated) was 14.1%; that for `CCc1nnc(NC(=O)C2Cc3ccccc3CN2S(=O)(=O)CC)s1` (configuration not stated) was 5.84%.
Next, `CCOc1ccc(NC(=O)c2ccc3c(=O)n4c(nc3c2)CCCCC4)cc1`: 20.7%; `CC(OC(=O)c1ccc2c(=O)n3c(nc2c1)CCCCC3)C(=O)Nc1ncc(Cl)cc1Cl` (configuration not stated): 29.8%.
Next, `CCOc1ccc(CCNC(=O)c2ccc3c(=O)n4c(nc3c2)CCCCC4)cc1`: 51%; `O=C(Nc1ccc(F)cc1)c1ccc2c(=O)n3c(nc2c1)CCCCC3`: 21.9%.
As for `O=C(NNC(=O)c1ccc2c(=O)n3c(nc2c1)CCC3)c1ccc(F)cc1`, the inhibition was -18.9%.
For `CC(OC(=O)c1ccc2c(=O)n3c(nc2c1)CCCCC3)C(=O)Nc1ccc(F)cc1Cl` (configuration not stated), the inhibition came to 2.57%.
The value for `CNS(=O)(=O)c1cccc(C(=O)OCC(=O)N2c3ccccc3CC2C)c1` (configuration not stated) was -1.88%; that for `Fc1ccc(-c2n[nH]c(=S)c3ccccc23)cc1` was 15.8%; that for `CCOc1ccc(NC(=O)Nc2ccc3c(c2)CCC3)cc1` was -9.82%.
As for `Cc1cc(F)ccc1Oc1cc(NN2CCCCC2)c([N+](=O)[O-])cc1[N+](=O)[O-]`, the inhibition amounted to 8.26%.
For the molecule `CC(Oc1ccc(S(=O)(=O)N2CCCC2)cc1[N+](=O)[O-])C(=O)NC1(C#N)CCCCC1` (configuration not stated), the inhibition worked out at 9.55%.
In the case of `COc1cccc(CNC(=O)C2CCN(c3cnccn3)CC2)c1`, the inhibition is -3.9%.
Take `O=C1NC(=O)N(CCc2ccc(F)cc2)C(=O)/C1=C/c1ccco1`: the inhibition was 22.4%.
As for `O=C1NC(=O)N(CCc2ccc(F)cc2)C(=O)/C1=C/c1cccs1`, the inhibition was 2.97%.
For the molecule `O=C(c1ccccc1NS(=O)(=O)c1cccs1)N1CCOCC1`, the inhibition was 6.22%.
As for `Cc1cc(OCC(=O)Nc2ncn[nH]2)ccc1Cl`, the inhibition was 30.6%.
For `Cc1cccc(OCC(=O)Nc2nonc2NC(=O)COc2cccc(C)c2)c1`, the inhibition was 48%.
Turning to `CCCCn1nnc(NC(=O)COc2cc(C)ccc2C(C)C)n1`, the inhibition turned out to be 64%.
Consider `CCCn1nnc(NC(=O)COc2ccccc2Cl)n1`, for which the inhibition worked out at 67.3%.
In the case of `Cc1cccc(N2CC(C(=O)Nc3ccc4c(c3)OCCO4)CC2=O)c1C` (configuration not stated), the inhibition is -5.78%.
Next, `CCc1cc2c(=O)c(-c3nc(C)cs3)coc2cc1O`: 13.5%.
In the case of `COCCNC(=O)C1CCC(=O)N1S(=O)(=O)c1ccc(C)cc1` (configuration not stated), the inhibition was 1.96%.
As to `Cc1[nH]n(-c2ccccc2)c(=O)c1C=Nc1cccc2cccnc12`, the inhibition is 33.6%.
For `Cc1[nH]n(-c2ccccc2)c(=O)c1C=Nc1cccc(F)c1`, the inhibition turned out to be 5.36%.
As for `O=C(Cc1ccccc1F)N1CCN(CC(=O)N2CCCC2)CC1`, the inhibition came out at 8.24%.
Take `CCOC(=O)CSc1nnc(CCc2nc3ccccc3[nH]2)n1C`: the inhibition was -4.77%.
Turning to `COc1ccc2occ(C(=O)c3ccccc3)c2c1`, the inhibition is 3.51%.
Next, `Cc1ccc(C(=O)c2coc3ccc(OCC(=O)O)cc23)cc1`: -4.9%; `CNC(=S)NNC(=O)c1cn(C)nc1C`: -3%; `CCn1ccc(C(=O)NCCCN2CCCC2=O)n1`: 5.42%.
Take `Cc1c([N+](=O)[O-])c([N+](=O)[O-])nn1CC(=O)N1CCOCC1`: the inhibition worked out at 1.03%.
As for `O=C(O)C1C2C=CC(CC2)C1C(=O)O` (configuration not stated), the inhibition amounted to 1.2%.
The value for `O=C(C[C@@H]1C/C=C\CCCC(=O)OC[C@@H]2CCCN2C1=O)N[C@@H](CO)Cc1ccccc1` was 0.26%; that for `CS(=O)(=O)c1ccccc1-c1nnc(NC(=O)c2ccco2)o1` was 38.6%; that for `Cc1ccc(O)c(NC(=O)c2ccco2)c1` was 15.1%.
Next, `O=C(Nc1nnc(-c2ccco2)o1)c1ccc(S(=O)(=O)N2CCCC2)cc1`: 25.6%; `CS(=O)(=O)c1ccccc1-c1nnc(NC(=O)c2ccc(S(=O)(=O)N3CCCC3)cc2)o1`: -2%; `Cc1ccc2nsnc2c1NC(=O)c1ccc([N+](=O)[O-])o1`: 75.4%.
Consider `CS(=O)(=O)c1ccc(-c2nnc(NC(=O)c3ccco3)o2)cc1`, for which the inhibition came to 43.1%.
The value for `Cc1ccc(NC(=O)c2ccco2)cc1C` was 60.8%.
On to `Cc1ccc(C)c(-c2nnc(NC(=O)CCS(=O)(=O)c3ccc(F)cc3)o2)c1`, for which the inhibition was 41.4%.
In the case of `Cc1nc(-c2ccc(NC(=O)C(C)(C)C)cc2)c(-c2ccccc2)o1`, the inhibition is -0.61%.
`Nc1cccc(C(=O)OCC(=O)NC2CCCc3ccccc32)c1` (configuration not stated): the inhibition came to 6.1%.
For the molecule `O=C1c2ccccc2C(=O)N1CCOc1cccc(Br)c1`, the inhibition is 53.6%.
As for `CCCCCC(=O)N/N=C(\C)c1ccc(NC(=O)c2ccco2)cc1`, the inhibition turned out to be 10.3%.
The value for `CCNC(=O)C(=O)Nc1ccc(OC)c(Cl)c1` was -0.29%; that for `COc1ccc(Cc2nc3ccc(C(=O)N4C[C@@H](C)O[C@@H](C)C4)cc3o2)cc1OC` was 17.8%.
Next, `c1ccc(-c2nn3c(C4CCCCC4)nnc3s2)nc1`: 9%; `Cc1nc(N2CCN(Cc3ccccc3)CC2)nc2c1C(=O)CC(c1ccco1)C2` (configuration not stated): 3.19%; `COc1cccc(-c2cccc(NC(=O)C3CCN(Cc4cccc(C)n4)CC3)c2)c1`: 5.93%.
Next, `CCc1ccc(NC(=S)N2CCN(C)CC2)cc1`: -4.9%; `COc1ccc([N+](=O)[O-])cc1NC(=O)CCCOc1ccccc1`: 12.4%; `Cc1ccc(C(=O)Nc2ccc(Oc3cccc(C(F)(F)F)c3)nc2)cc1`: -15.4%.
For the molecule `COc1cc(-c2nnc(NC(=O)c3ccco3)o2)cc(OC)c1OC`, the inhibition was found to be 12.9%.
Regarding `Cc1ccc(-c2nnc(-c3ccc(NC(=O)c4ccco4)cc3)o2)cc1`, the inhibition is -12.3%.
Next, `COc1ccc(CN2C(=O)c3ccccc3C2OC)cc1` (configuration not stated): 43.5%.
`COc1ccc(CCNC(=O)c2nc(-c3cccs3)no2)cc1OC`: the inhibition amounted to 62.8%.
Take `O=C(NCc1ccccc1)c1nc(-c2cccs2)no1`: the inhibition is 15.8%.
In the case of `CC(=O)c1ccccc1Oc1cc(NN2CCCCC2)c([N+](=O)[O-])cc1[N+](=O)[O-]`, the inhibition is 30.5%.
`Cc1ccc(S(=O)(=O)N2CCCC2C(=O)NC2CCCCC2)cc1` (configuration not stated): the inhibition amounted to 13.2%.
Next, `Nc1ccc(C#Cc2ccc3c(=O)c4ccccc4oc3c2)cc1`: 11.2%; `Nc1ccc2oc3ccccc3c2c1`: 68.5%.
Turning to `Cc1sc(NC(=O)c2oc3ccccc3c2C)c(C#N)c1C`, the inhibition is 0.16%.
As to `NS(=O)(=O)c1ccc(CCNCc2cc(Br)ccc2OCc2ccccc2)cc1`, the inhibition stood at 36%.
For `CCOc1ccc(N(C(=O)c2ccc(S(=O)(=O)N3CCCC3)cc2)C2C=CS(=O)(=O)C2)cc1` (configuration not stated), the inhibition worked out at 2.41%.
With `CCN(CCn1cccn1)Cc1cn[nH]c1-c1ccc(-c2ccccc2)cc1`, the inhibition is 23%.
As to `O=C(CNCc1ccccc1)NC1C2CC3CC(C2)CC1C3` (configuration not stated), the inhibition was 7.24%.
The value for `CCCC(=O)NC1C2CC3CC(C2)CC1C3` (configuration not stated) was 66.5%; that for `Cc1ccc(S(=O)(=O)N2CCC(C(=O)NC3CC(C)(C)NC(C)(C)C3)CC2)cc1` was -9.46%; that for `O=C(CC1SC(N2CCCCC2)=NC1=O)Nc1cccc(C(=O)O)c1` (configuration not stated) was -10.1%.
For the molecule `COC(=O)CCSc1cc(NCCOC(C)=O)c([N+](=O)[O-])c2nonc12`, the inhibition amounted to 72.4%.
For the molecule `CCCSc1cc(NCCOC(C)=O)c([N+](=O)[O-])c2nonc12`, the inhibition was 74.5%.
Consider `Cn1ccnc1Sc1cc(NCCCO)c([N+](=O)[O-])c2nonc12`, for which the inhibition stood at 77.2%.
In the case of `CC(=O)OCCNc1cc(SC(C)C)c2nonc2c1[N+](=O)[O-]`, the inhibition was found to be 65.7%.
Regarding `O=[N+]([O-])c1c(NCCCO)cc(SCc2ccco2)c2nonc12`, the inhibition came to 70.1%.
Take `CC(=O)OCCCNc1cc(Sc2nc3ccccc3s2)c2nonc2c1[N+](=O)[O-]`: the inhibition came to 7.19%.
